Screens: PubChem, Center for Chemical Genomics, University of Michigan
HIV TAR-Tat: TAR RNA-Tat peptide displacers, HIV-1, primary screen, biochemical, FRET, FAM/TAMRA-labeled Tat; 100,000 tested, 0.6% active; HIV-1 TAR RNA, Tat peptide displacement FRET; active compounds read high; z-score (no concentration beside the values); active = z-score of 3 or more in at least 2 runs
CDC25B-CDK2 inh: primary biochemical HTRF screen for blockers of M-phase inducer phosphatase 2 binding to CDK2/cyclin A; P30305+P24941; 94,000 tested, 0.72% active; AID 1259370, 2018; HTRF CDC25B-CDK2/CyclinA binding, anti-His/anti-Flag; active compounds read high; z-score (concentration not given with the values); in the data active = z-score above about 3.2
Each line names hits and unclear results; the compound was inactive in the other large screens. Compounds with a hit are over-represented: about 0.86% of the library has one in this group of screens.

NC(=O)c1ccccc1NC(=O)c1c2c(nc3ccccc13)C(=O)N(C1CCCCC1)C2	none (no result: CDC25B-CDK2 inh)
CCCN1CCc2nc(Nc3ccc4c(c3)OCO4)ncc2C1	none (no result: CDC25B-CDK2 inh)
O=S(=O)(Nc1ccc(O)c(Cl)c1)c1cccs1	none
O=C1Nc2ccc(S(=O)(=O)Nc3ccc4oc5c(c4c3)CCCC5)c3cccc1c23	HIV TAR-Tat 6.34
CC(C)(C)c1nc2scc(-c3ccccc3)c2c(=O)o1	CDC25B-CDK2 inh 5.9
COC(=O)CC(C(=O)OC)P(=O)(O)CN(C)S(C)(=O)=O (configuration not stated)	CDC25B-CDK2 inh 4.5 (no result: HIV TAR-Tat)
O=S(=O)(NCCc1csc2nc(-c3ccc(F)cc3)nn12)c1cc(F)ccc1F	none (no result: CDC25B-CDK2 inh)
O=c1cc(CSCc2ccco2)[nH]c2ccc(F)cc12	none (no result: CDC25B-CDK2 inh)
CC(=O)NC1=NN(C(C)=O)C(c2ccc(Sc3ccc(C)cc3)o2)S1 (configuration not stated)	none
CN(C)CCCNc1cc(N2CCOCC2)c2noc3c2c1C(=O)c1ccccc1-3	HIV TAR-Tat 12.2
CCOc1ccc(C2CC(=O)N3CN(c4ccc(CCO)cc4)CSC3=C2C#N)cc1 (configuration not stated)	CDC25B-CDK2 inh 7.2
CCn1cc(CCCC(=O)NC2CCCCC2C)c2ccccc21 (configuration not stated)	none (no result: CDC25B-CDK2 inh)
Cc1ccc(C2CC(=O)N3CN(C(C)c4ccccc4)CSC3=C2C#N)cc1 (configuration not stated)	CDC25B-CDK2 inh 5.01
Cc1[nH]c2ccccc2c1C(=O)C(=O)N1CCc2ccccc21	none
O=C(CCc1nc2sc3c(c2c(=O)[nH]1)CCCCC3)N1CCN(c2ncccn2)CC1	none (no result: CDC25B-CDK2 inh)
CSc1ccc(C2CC(=O)N3CN(Cc4ccccc4)CSC3=C2C#N)cc1 (configuration not stated)	none
COc1cccc(C2CC(=O)N3CN(c4ccc(OC)c(OC)c4)CSC3=C2C#N)c1 (configuration not stated)	CDC25B-CDK2 inh 7.5
O=C(COc1ccc(Br)cc1)Nc1ccc(-n2cnnn2)cc1	none
Cc1nc(-c2cccs2)c(CC(=O)NCCc2cccs2)s1	none
CCOC(=O)c1ccc2c(c1)[C@@H]1C=CC[C@@H]1[C@H](c1ccc(C(=O)O)cc1)N2	HIV TAR-Tat 7.95
COc1cccc2oc(-c3ccccc3)cc(=O)c12	none (no result: CDC25B-CDK2 inh)
CNC(=O)C1Cc2cc(S(=O)(=O)N3CCOCC3)ccc2N1C(C)=O (configuration not stated)	none (no result: CDC25B-CDK2 inh)
CCOC(=O)c1ccc(N2CSC3=C(C#N)C(c4cccs4)CC(=O)N3C2)cc1 (configuration not stated)	CDC25B-CDK2 inh 7.1
COc1ccc(-c2nnc3ccc(SCC(=O)Nc4nccs4)nn23)cc1	none (no result: HIV TAR-Tat)
CCOc1cccc(-c2nc(=S)c3c([nH]2)Oc2c(cccc2OC)C3)c1O	HIV TAR-Tat 22.7
CCOC(=O)c1sc2ccccc2c1S(=O)(=O)Nc1cc(OC)cc(OC)c1	none (no result: CDC25B-CDK2 inh)
Cn1cnc2cc(Nc3nnc(-c4ccc(Cl)cc4)c4ccccc34)ccc21	none (no result: HIV TAR-Tat)
Cc1ccc(S(=O)(=O)Nc2ccc(Cl)c3cccnc23)cc1	none
Cc1sc(-c2nc(-c3ccc(F)cc3)no2)cc1S(=O)(=O)N1CCc2ccccc2C1	none (no result: CDC25B-CDK2 inh)
CCc1nnc(NC(=O)c2cc(=O)n3c(nc4ccccc43)s2)s1	HIV TAR-Tat 3.8 (no result: CDC25B-CDK2 inh)
COc1ccc(C2CC(=O)N3CN(CCC(C)C)CSC3=C2C#N)cc1 (configuration not stated)	none
COc1ccc(/C=C2\SC(=S)NC2=O)cc1	none (no result: HIV TAR-Tat)
COc1cccc(C2CC(=O)N3CN(Cc4ccco4)CSC3=C2C#N)c1OC (configuration not stated)	CDC25B-CDK2 inh 3.37
COc1ccc(N2COc3cc4c(cc3C2)OCO4)cc1	none (no result: HIV TAR-Tat)
CC1=C(c2ccc(F)cc2)S(=O)(=O)NC1=NC(C)c1ccc2c(c1)OCCO2 (configuration not stated)	none (no result: CDC25B-CDK2 inh)
COC(=O)Cn1c2ccc(Cl)cc2c2nc3ccccc3nc21	CDC25B-CDK2 inh 19.3
CC(C)OC(=O)Cn1c2ccccc2c2nc3ccccc3nc21	none
O=C(/C=C/c1ccc(O)c(O)c1)O[C@H](Cc1ccc(O)c(O)c1)C(=O)O	HIV TAR-Tat 16.6 (no result: CDC25B-CDK2 inh)
Cn1c(C(=O)NCc2ccccn2)cc2c(=O)n3ccccc3nc21	none (no result: HIV TAR-Tat)
CCOc1ccc(C2C3=C(Nc4nc(N)[nH]c(=O)c42)c2ccccc2C3=O)cc1 (configuration not stated)	CDC25B-CDK2 inh 14.2
O=c1c2nccnc2nc(SCc2ccc(F)cc2)n1CC1CCCO1 (configuration not stated)	none
CCc1nc(-c2csc(S(=O)(=O)N3CCC(C(=O)NC4CCCCC4)CC3)c2)no1	none (no result: CDC25B-CDK2 inh)
COc1ccc2c(c1)[C@@H]1C=CC[C@@H]1[C@H](c1ccc(C(=O)O)cc1)N2	HIV TAR-Tat 14.3
COc1cc(/C=C/C(=O)c2cc(C)c(C)cc2C)cc(OC)c1OC	none (no result: HIV TAR-Tat)
O=[N+]([O-])c1ccc(N/N=C2\CCOc3ccc(F)cc32)cc1	none (no result: HIV TAR-Tat)
Cc1[nH]c(=O)[nH]c(=O)c1S(=O)(=O)Nc1ccc(-c2ccno2)cc1	none (no result: CDC25B-CDK2 inh)
CN1CCN(c2nnc(-n3cccc3CNCc3ccccc3)s2)CC1	none (no result: CDC25B-CDK2 inh)
CCOC(=O)c1ccc(Nc2c(-c3ccc(C(C)C)cc3)c(=O)c2=O)cc1	none (no result: CDC25B-CDK2 inh)
Cc1ccc(C(=O)c2cnc3cc4c(cc3c2N2CCOCC2)OCO4)cc1C	HIV TAR-Tat 8.79
CCOC(=O)c1c(N)n(CCc2ccccc2)c2nc3ccccc3nc12	none
CC(=O)N1c2ccc(S(=O)(=O)N3CCCc4ccccc43)cc2CC1C (configuration not stated)	none (no result: CDC25B-CDK2 inh)
CCCCNC(=O)c1cc2c(=O)n3ccccc3nc2n1C	HIV TAR-Tat 5 (no result: CDC25B-CDK2 inh)
O=C(Nc1cccc(C(F)(F)F)c1)c1cccnc1N1CCCCC1	none (no result: HIV TAR-Tat)
O=C1C(NC2CCCCC2)=C(N2CCCCC2)C(=O)c2ccccc21	CDC25B-CDK2 inh 5.01 (no result: HIV TAR-Tat)
N#CC1=C2SCN(Cc3ccco3)CN2C(=O)CC1c1cccc(F)c1 (configuration not stated)	none
O=C(Cn1cnc(S(=O)(=O)N2CCc3ccccc32)c1)Nc1cccc(F)c1	none (no result: CDC25B-CDK2 inh)
Clc1ccc(CCN2COc3cc4c(cc3C2)OCO4)cc1	none (no result: HIV TAR-Tat)
Cc1oc(-c2ccc(F)cc2)cc1-c1nn2c(-c3ccoc3C)nnc2s1	HIV TAR-Tat 17.9
COc1ccc(Nc2nc(N3CCC(C)CC3)nc3c2cnn3C)cc1Cl	none (no result: CDC25B-CDK2 inh)
CCOC(=O)c1nn(-c2ccccc2)c(=O)c2c(N)scc12	CDC25B-CDK2 inh 19
COc1cccc2c1Oc1ncccc1N(C(=O)CCC(=O)O)C2	none
CCOC(=O)c1[nH]c2sc(C)c(C)c2c1N	none
CCn1nc(C)c(CNS(=O)(=O)c2ccc(OC)cc2)c1C	none (no result: CDC25B-CDK2 inh)
COC(=O)C(N)Cc1ccc(O)c(O)c1 (configuration not stated)	none
O=C(Nc1cccc(-c2ncon2)c1)c1cccs1	none (no result: HIV TAR-Tat)
CCC(C)NS(=O)(=O)c1cc(-c2cc(C)no2)ccc1C(C)C (configuration not stated)	none (no result: CDC25B-CDK2 inh)
CC(C)c1nnc(NC(=O)C(=O)c2c[nH]c3ccccc23)s1	none
O=C(C1CCN(c2ncnc3c2nc2n3CCCCC2)CC1)N1CCCc2ccccc21	none (no result: CDC25B-CDK2 inh)
CCOc1ccc(N2CSC3=C(C#N)C(c4ccco4)CC(=O)N3C2)cc1 (configuration not stated)	CDC25B-CDK2 inh 5.09
Cc1cccc2c1N[C@H](c1ccc(C(=O)O)cc1)C1CC=CC21 (some centres not stated)	CDC25B-CDK2 inh 6.75
Cc1cc(C(=O)ONC(=O)c2ccccc2)nn1-c1cc(Cl)ccc1Cl	none (no result: HIV TAR-Tat)
